Among the test systems are K-562 leukemia; MALME-3M melanoma; MDA-MB-231 breast; RXF 393 renal; SF-268 CNS; SF-295 CNS; SF-539 CNS; UACC-257 melanoma; M14 melanoma; HCT-15 colon; HT29 colon; SNB-19 CNS; U251 CNS; PC-3 prostate; SK-MEL-5 melanoma; UACC-62 melanoma; LOX IMVI melanoma; SK-MEL-28 melanoma; SK-MEL-2 melanoma; SNB-75 CNS.
Holding throughout (assay): NCI-60 one-dose screen, 48 h (100 = growth as untreated, 0 = no growth, -100 = all killed)
Holding throughout (details): 10 µM unless noted

This is part of a sample that, as a whole, favours compounds with a hit. Of some 83,000 tested, about 20% had one in any assay.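 Single-dose data. Exposure time 48 hours. Values below 10 considered active.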 Unmarked numbers belong to inactive results. Active and inactive are the calls of the source.

For `CCOC(=O)C1C(=O)OC2CCCCC21` (stereo not given), the growth with K-562 leukemia is 102%; in the experiment with MALME-3M melanoma, 120%; in the experiment with MDA-MB-231 breast, 101%; in the experiment on RXF 393 renal it was 119%; in the experiment with SF-268 CNS it was 111%; with SF-295 CNS it was 114%. Also, the growth is 105% in the experiment with SF-539 CNS; 102% in the experiment on UACC-257 melanoma; 98.3% in the experiment with M14 melanoma; 101% in the experiment with HCT-15 colon; 110% with HT29 colon; 97.6% in the experiment on SNB-19 CNS. The growth in the experiment with U251 CNS was 101%; in the experiment with PC-3 prostate it was 107%; in the experiment on SK-MEL-5 melanoma it was 114%; in the experiment on UACC-62 melanoma, 99.8%; with LOX IMVI melanoma, 105%; in the experiment on SK-MEL-28 melanoma it was 109%. In addition, the growth with SK-MEL-2 melanoma is 118%.
Take `Cc1ccc(NC(=O)COC(=O)c2ccc(S(=O)(=O)N3CCCCCC3)cc2)cc1`: the growth in the experiment with K-562 leukemia was 103%; with MALME-3M melanoma it was 127%; with MDA-MB-231 breast, 101%; with RXF 393 renal, 88.9%; in the experiment on SF-268 CNS, 94.6%; in the experiment on SF-295 CNS, 88.9%. Also, the growth was 105% in the experiment with SF-539 CNS; 94.3% in the experiment on UACC-257 melanoma; 126% with M14 melanoma; 105% with HCT-15 colon; 106% in the experiment on HT29 colon; 33.4% in the experiment with SNB-19 CNS. The growth in the experiment with U251 CNS is 104%; with PC-3 prostate, 93.6%; in the experiment with SK-MEL-5 melanoma, 104%; in the experiment with UACC-62 melanoma, 95%; in the experiment with LOX IMVI melanoma, 97.1%; in the experiment with SK-MEL-28 melanoma it was 119%. For the same molecule, in the experiment with SK-MEL-2 melanoma, the growth was 144%.
Regarding `Cc1nnc(Nc2ccc(NC(=O)Nc3ccc(Cl)cc3)cc2)c2ccccc12`, the growth was -16.7% (active) with K-562 leukemia; -9.9% (active) with MALME-3M melanoma; 23.1% in the experiment with MDA-MB-231 breast; -39.7% (active) in the experiment with RXF 393 renal; 48.7% in the experiment with SF-268 CNS; 4.8% (active) with SF-295 CNS. In addition, the growth in the experiment on SF-539 CNS was 16.2%; with UACC-257 melanoma it was 73.8%; in the experiment on M14 melanoma it was 37.3%; in the experiment on HCT-15 colon it was 6.39% (active); in the experiment with HT29 colon, 2.24% (active); in the experiment on SNB-75 CNS, 68.1%. For the same molecule, the growth in the experiment with U251 CNS is 5.4% (active); in the experiment on PC-3 prostate, 22.8%; with SK-MEL-5 melanoma, 52.3%; with UACC-62 melanoma it was -34.4% (active); in the experiment with LOX IMVI melanoma it was -27.3% (active); with SK-MEL-28 melanoma, -11.9% (active). In addition, the growth with SK-MEL-2 melanoma is 44%.
For `COc1ccc(CCN2CCCN3C2=Nc2ccccc2S3(=O)=O)cc1`, the growth with K-562 leukemia is 15.6%; in the experiment with MALME-3M melanoma, 68.8%; with MDA-MB-231 breast, 49.1%; in the experiment on RXF 393 renal, -0.424% (active); in the experiment with SF-268 CNS, 63.1%; in the experiment with SF-295 CNS, 14%. In addition, the growth in the experiment on SF-539 CNS was -28.2% (active); in the experiment on UACC-257 melanoma it was 75.7%; in the experiment on M14 melanoma it was 31.1%; in the experiment with HCT-15 colon, 25.4%; in the experiment with HT29 colon it was 13.7%; in the experiment on SNB-75 CNS it was 16.2%. For the same molecule, the growth in the experiment on U251 CNS is 30%; in the experiment with PC-3 prostate, 38.5%; in the experiment on SK-MEL-5 melanoma, 35.9%; in the experiment with UACC-62 melanoma, 23.5%; with SK-MEL-28 melanoma it was 62.5%; in the experiment on SK-MEL-2 melanoma it was 51.9%.
`Nc1nc(SCC2(CCl)COC2)c2[nH]cnc2n1`: the growth was 90.6% with K-562 leukemia; 88.8% in the experiment on MALME-3M melanoma; 104% with MDA-MB-231 breast; 113% with RXF 393 renal; 98.5% in the experiment on SF-268 CNS; 110% in the experiment with SF-295 CNS. Further, the growth in the experiment with SF-539 CNS is 99.6%; in the experiment with UACC-257 melanoma, 99.1%; in the experiment with M14 melanoma it was 97%; with HCT-15 colon it was 99.6%; in the experiment on HT29 colon it was 99.2%; with SNB-19 CNS it was 99.2%. Moreover, the growth with U251 CNS was 101%; in the experiment with PC-3 prostate, 93.5%; in the experiment with SK-MEL-5 melanoma, 107%; with UACC-62 melanoma, 96.2%; in the experiment on LOX IMVI melanoma it was 95.8%; in the experiment with SK-MEL-28 melanoma, 103%. In addition, in the experiment with SK-MEL-2 melanoma, the growth was 97.1%.
Take `COc1ccc2nc(-c3ccc(-n4cncc4-c4ccc(OC)c(N)c4)cc3)sc2c1`: the growth in the experiment with K-562 leukemia is 90.6%; with MALME-3M melanoma, 131%; in the experiment with MDA-MB-231 breast, 104%; in the experiment on RXF 393 renal, 113%; in the experiment with SF-268 CNS, 109%; in the experiment on SF-295 CNS, 99.8%. The growth was 105% in the experiment on SF-539 CNS; 109% in the experiment with UACC-257 melanoma; 110% in the experiment on M14 melanoma; 97.4% in the experiment on HCT-15 colon; 96.8% with HT29 colon; 98.6% with SNB-19 CNS. Further, the growth in the experiment on U251 CNS was 105%; in the experiment on PC-3 prostate, 84.6%; with SK-MEL-5 melanoma it was 105%; in the experiment on UACC-62 melanoma it was 101%; in the experiment with LOX IMVI melanoma, 113%; with SK-MEL-28 melanoma, 106%. In the experiment on SK-MEL-2 melanoma, the growth is 112%.
For `COc1ccc(-c2cncn2-c2ccc(-c3nc4cc(OC)c(OC)c(OC)c4s3)cc2)cc1N`, the growth with K-562 leukemia is 41%; in the experiment with MALME-3M melanoma, 57.9%; in the experiment with MDA-MB-231 breast, 76.4%; with RXF 393 renal, 75.8%; with SF-268 CNS, 93.1%; in the experiment with SF-295 CNS it was 50%. The growth was 87.8% in the experiment with SF-539 CNS; 71.6% in the experiment on UACC-257 melanoma; 46.5% in the experiment with M14 melanoma; 42.1% in the experiment with HCT-15 colon; 43.7% with HT29 colon; 72.1% with SNB-19 CNS. For the same molecule, the growth in the experiment with U251 CNS is 56.3%; in the experiment on PC-3 prostate, 30.1%; with SK-MEL-5 melanoma it was 26.9%; in the experiment on UACC-62 melanoma, 53.7%; with LOX IMVI melanoma it was 62.4%; with SK-MEL-28 melanoma, 78.5%. Moreover, the growth in the experiment with SK-MEL-2 melanoma was 7.6% (active).
For `Cc1ccc(NC(=O)Nc2ccc(-c3cccnc3)cc2N2CCC(CO)CC2)cc1`, the growth is 9.37% (active) in the experiment with K-562 leukemia; 25.5% in the experiment on MALME-3M melanoma; 9.31% (active) in the experiment with MDA-MB-231 breast; -34.8% (active) in the experiment with RXF 393 renal; 36.5% with SF-268 CNS; 40.1% with SF-295 CNS. In addition, the growth is 1.34% (active) in the experiment on SF-539 CNS; 24.3% in the experiment on UACC-257 melanoma; 27.1% in the experiment with M14 melanoma; 20.2% in the experiment on HCT-15 colon; 5.68% (active) in the experiment with HT29 colon; 15.3% in the experiment on SNB-75 CNS. Besides, the growth is 11.3% in the experiment with U251 CNS; 51.8% with PC-3 prostate; -46.1% (active) in the experiment with SK-MEL-5 melanoma; 4.73% (active) in the experiment with UACC-62 melanoma; 9.36% (active) in the experiment with SK-MEL-28 melanoma; 33.7% with SK-MEL-2 melanoma.

The values above are taken from PubChem BioAssay (NCI).
